Data on 16 compounds can be found in PubChem BioAssay (Tox21).

The structures appear in SMILES notation. Where “and” joins values, the source holds several entries; their conditions need not be identical. Equal entries are not always repeated. Calls of active or inactive are those of the source. Unless noted, calls come from the whole dose curve; as a rule, active = well fitted curve in the direction sought with a large enough effect in the repeat runs; inconclusive = weak or mixed curves; inactive = no such curve, though single readings can be large; an effect the other way counts as inactive or inconclusive.

Experiment [1] concerns thyroid hormone receptor (rat, GH3 cells). Nature of the experiment: qHTS assay to identify small molecule agonists of the thyroid receptor (TR) signaling pathway (AID 743066; calls by dose curve).
The nature of experiment [2]: qHTS assay to identify small molecule antagonists of the estrogen receptor alpha (ER-alpha) signaling pathway - cell viability counter screen (AID 743074; calls by dose curve;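 note: HEK293 cells carrying ER-alpha-UAS-bla reporter stimulated with 17beta-estradiol; nearly all actives have a fitted effect of over 45% in size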; note: potency is the fitted concentration of half-maximal effect). (In general: Quantitative high-throughput screening tests each substance at several concentrations.)
Experiment [3] deals with Estrogen receptor (Homo sapiens) (UniProt P03372). Nature of the experiment: qHTS assay to identify small molecule agonists of the estrogen receptor alpha (ER-alpha) signaling pathway (AID 743075; calls by dose curve;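 note: HEK293 GripTite cells with ER-alpha and UAS-driven beta-lactamase reporter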).
Experiment [4] has the same target. As to the kind of experiment: qHTS assay to identify small molecule agonists of the estrogen receptor alpha (ER-alpha) signaling pathway using the BG1 cell line (AID 743079). Note: nearly all actives have a fitted effect of over 20% in size. Note: potency is the fitted concentration of half-maximal effect.
A short description of experiment [5]: qHTS assay to identify small molecule antagonists of the estrogen receptor alpha (ER-alpha) signaling pathway using the BG1 cell line - cell viability counter screen (AID 743081).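 Note: compound given together with 17beta-estradiol as the ER stimulus; nearly all actives have a fitted effect of over 45% in size.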 Note: potency is the fitted concentration of half-maximal effect.
Experiment [6] can be described thus: qHTS assay to identify aromatase inhibitors - cell viability counter screen (AID 743084).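 Note: cells stimulated with testosterone during compound exposure; nearly all actives have a fitted effect of over 55% in size.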 Note: potency is the fitted concentration of half-maximal effect.
For experiment [7], the target named is Aryl hydrocarbon receptor (Homo sapiens) (UniProt P35869). As to the kind of experiment: qHTS assay to identify small molecule that activate the aryl hydrocarbon receptor (AhR) signaling pathway (AID 743085).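 For activation: HG2L7.5c1 human HepG2 liver cells with stably integrated DRE-driven firefly reporter; series mostly up to about 70 µM.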 Note: nearly all actives have a fitted effect of over 15% in size. Note: potency is the fitted concentration of half-maximal effect. Put shortly: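 Reporter assay in engineered HepG2 line HG2L7.5c1, whose plasmid carries twenty dioxin responsive elements upstream of firefly luciferase. Treatment lasted 24 h at 37C; ONE-Glo luminescence gauged induction.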

Experiment [8] is described as follows: qHTS assay to identify small molecule that activate the aryl hydrocarbon receptor (AhR) signaling pathway - cell viability counter screen (AID 743086). Note: nearly all actives have a fitted effect of over 45% in size. Note: potency is the fitted concentration of half-maximal effect. Put shortly: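 Cytotoxicity counter screen: CellTiter-Fluor signal (30 min, 37 C) in 4000 HepG2 cells/well carrying the DRE-luciferase reporter, following 24 h compound exposure at 37 C.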
The target in experiment [9] is Peroxisome proliferator-activated receptor gamma (Homo sapiens) (UniProt P37231). Nature of the experiment: qHTS assay to identify small molecule agonists of the peroxisome proliferator-activated receptor gamma (PPARg) signaling pathway (AID 743094; active = well fitted activation curve with a large enough effect in the signal ratio in the repeat runs, not every such curve was filed as active; inconclusive = weak or mixed curves, or effect the other way; inactive = no such curve, though single readings can be large or run the other way; the % refers to the signal ratio). An outline of the steps:
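Stably transfected HEK293H cells (GeneBLAzer PPARg UAS-bla) were incubated with test substances for 17 h at 37C after a 5 h pre-incubation; beta-lactamase activity was then detected by FRET substrate fluorescence.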

The nature of experiment [10]: qHTS assay to identify small molecule antagonists of the thyroid receptor (TR) signaling pathway (AID 743065). Note: nearly all actives have a fitted effect of over 55% in size. Note: potency is the fitted concentration of half-maximal effect. An outline of the steps: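 Antagonism measured as loss of luciferase signal in GH3 cells stably carrying a TRE-luciferase reporter, co-treated with compound and T3 (1 nM final) for 23.5 h at 37 C. Viability was read in the same well by CellTiter-Fluor.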
The nature of experiment [11]: qHTS assay to identify small molecule antagonists of the estrogen receptor alpha (ER-alpha) signaling pathway using the BG1 cell line (AID 743080; calls by dose curve;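 note: BG1 cells stimulated with 17beta-estradiol alongside compound; nearly all actives have a fitted effect of over 25% in size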; note: potency is the fitted concentration of half-maximal effect). Put shortly:
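Endogenous full-length ER-alpha in BG1-Luc-4E2 cells drives a stably integrated 4×ERE luciferase gene; compounds were tested against 17beta-estradiol over 21.5 h, with luminescence and multiplexed viability fluorescence recorded.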

Experiment [12] concerns the target Aromatase (Homo sapiens) (UniProt P11511). Nature of the experiment: qHTS assay to identify aromatase inhibitors (AID 743083). Note: nearly all actives have a fitted effect of over 55% in size. Note: potency is the fitted concentration of half-maximal effect.
Experiment [13] has as its target Peroxisome proliferator-activated receptor gamma (Homo sapiens) (UniProt P37231). As to the kind of experiment: qHTS assay to identify small molecule antagonists of the peroxisome proliferator-activated receptor gamma (PPARg) signaling pathway (AID 743191; calls by dose curve; note: series mostly up to about 63 µM; nearly all actives have a fitted effect of over 30% in size). An outline of the steps:
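Beta-lactamase reporter under UAS control in HEK293H PPARg-bla cells; compound treatment 17 h at 37C. Read-out: fluorescence intensity after 1 h room-temperature incubation with LiveBLAzer B/G FRET substrate.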

A short description of experiment [14]: qHTS assay to identify small molecule antagonists of the peroxisome proliferator-activated receptor gamma (PPARg) signaling pathway - cell viability counter screen (AID 743194). Note: nearly all actives have a fitted effect of over 55% in size. An outline of the steps:
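Viability was measured as CellTiter-Glo luminescence in GeneBLAzer PPARg UAS-bla HEK293H cells. These cells had been exposed 17 h at 37 C to compounds together with rosiglitazone at 50 nM final, with the beta-lactamase readout taken in the same wells.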

A short description of experiment [15]: qHTS assay for small molecule activators of the heat shock response signaling pathway - cell viability counter screen (AID 743209). Note: nearly all actives have a fitted effect of over 50% in size. An outline of the steps: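 Quantitative HTS format, Tox21 10K library. HeLa cells carrying an HSE-driven beta-lactamase reporter were treated 5 h at 37 C, then assessed for viability by CellTiter-Glo luminescence.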
The nature of experiment [16]: qHTS assay for small molecule activators of the heat shock response signaling pathway (AID 743210; active = well fitted activation curve with a large enough effect in the signal ratio in the repeat runs, with a control signal flat, not every such curve was filed as active; inconclusive = weak or mixed curves; the % refers to the signal ratio; note: series mostly up to about 63 µM). Put shortly: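 HeLa HSE-bla cells, overnight plating; cpd in DMSO 5 h, 37 C; LiveBLAzer B/G FRET substrate 2.5 h RT; fluorescence intensity read.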
Experiment [17] has as its target Estrogen receptor (Homo sapiens) (UniProt P03372). As to the kind of experiment: qHTS assay to identify small molecule antagonists of the estrogen receptor alpha (ER-alpha) signaling pathway (AID 743069; active = well fitted curve in the direction sought with a large enough effect in the signal ratio in the repeat runs, not every such curve was filed as active; inconclusive = weak or mixed curves, or effect the other way; inactive = no such curve, though single readings can be large or run the other way; the % refers to the signal ratio; note: potency is the fitted concentration of half-maximal effect). An outline of the steps:
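ER-alpha-UAS-bla GripTite HEK293 line; 2% charcoal-stripped FBS overnight; plated, 4 hr 37C/5% CO2; cpd in DMSO + 17beta-estradiol, 18 hr 37C; LiveBLAzer B/G FRET substrate 2 hr RT; fluorescence intensity.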

Experiment [18] is described as follows: qHTS assay for small molecule agonists of the antioxidant response element (ARE) signaling pathway (AID 743202; active = well fitted activation curve with a large enough effect in the signal ratio in the repeat runs, not every such curve was filed as active; inconclusive = weak or mixed curves, or effect the other way; inactive = no such curve, though single readings can be large or run the other way; the % refers to the signal ratio). An outline of the steps:
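Quantitative high-throughput format in HepG2 cells bearing an integrated ARE-beta-lactamase reporter. Compound exposure lasted 16 h at 37 C, and fluorescence was read 2 h after adding LiveBLAzer B/G substrate at room temperature.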

Experiment [19] in a line: qHTS assay for small molecule agonists of the antioxidant response element (ARE) signaling pathway - cell viability counter screen (AID 743203; calls by dose curve; note: nearly all actives have a fitted effect of over 55% in size). An outline of the steps:
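Cells (ARE-bla HepG2, 2,000/well) receive DMSO-dissolved compounds after a 5 hrs rest. Plates incubate 16 hrs at 37C/5% CO2. CellTiter-Glo luminescence is then recorded after 30 min at room temperature.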

Aryl hydrocarbon receptor (Homo sapiens), sequence (P35869 whole entry, looked up): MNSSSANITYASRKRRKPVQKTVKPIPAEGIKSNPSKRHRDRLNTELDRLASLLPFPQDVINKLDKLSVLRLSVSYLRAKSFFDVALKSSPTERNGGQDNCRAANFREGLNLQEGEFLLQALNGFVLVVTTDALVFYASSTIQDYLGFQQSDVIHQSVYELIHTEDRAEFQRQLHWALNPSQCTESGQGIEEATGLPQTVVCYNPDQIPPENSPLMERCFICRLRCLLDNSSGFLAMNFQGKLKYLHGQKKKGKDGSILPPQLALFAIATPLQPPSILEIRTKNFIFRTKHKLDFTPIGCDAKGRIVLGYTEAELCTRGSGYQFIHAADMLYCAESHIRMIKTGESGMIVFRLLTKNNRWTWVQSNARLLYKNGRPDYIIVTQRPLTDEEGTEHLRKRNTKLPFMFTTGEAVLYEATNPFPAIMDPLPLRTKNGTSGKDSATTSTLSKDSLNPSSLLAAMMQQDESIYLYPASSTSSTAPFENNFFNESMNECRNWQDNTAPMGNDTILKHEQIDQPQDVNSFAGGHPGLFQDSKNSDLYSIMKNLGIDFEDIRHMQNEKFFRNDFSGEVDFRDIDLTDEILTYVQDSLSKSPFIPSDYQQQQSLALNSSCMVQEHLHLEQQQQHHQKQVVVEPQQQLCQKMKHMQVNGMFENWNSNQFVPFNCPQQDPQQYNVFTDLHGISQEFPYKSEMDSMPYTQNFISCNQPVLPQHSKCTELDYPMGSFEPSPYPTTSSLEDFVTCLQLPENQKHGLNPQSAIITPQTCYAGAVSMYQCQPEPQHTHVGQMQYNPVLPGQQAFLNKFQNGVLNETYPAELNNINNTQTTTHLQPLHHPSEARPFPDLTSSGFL
Estrogen receptor (Homo sapiens), sequence (P03372 whole entry, looked up): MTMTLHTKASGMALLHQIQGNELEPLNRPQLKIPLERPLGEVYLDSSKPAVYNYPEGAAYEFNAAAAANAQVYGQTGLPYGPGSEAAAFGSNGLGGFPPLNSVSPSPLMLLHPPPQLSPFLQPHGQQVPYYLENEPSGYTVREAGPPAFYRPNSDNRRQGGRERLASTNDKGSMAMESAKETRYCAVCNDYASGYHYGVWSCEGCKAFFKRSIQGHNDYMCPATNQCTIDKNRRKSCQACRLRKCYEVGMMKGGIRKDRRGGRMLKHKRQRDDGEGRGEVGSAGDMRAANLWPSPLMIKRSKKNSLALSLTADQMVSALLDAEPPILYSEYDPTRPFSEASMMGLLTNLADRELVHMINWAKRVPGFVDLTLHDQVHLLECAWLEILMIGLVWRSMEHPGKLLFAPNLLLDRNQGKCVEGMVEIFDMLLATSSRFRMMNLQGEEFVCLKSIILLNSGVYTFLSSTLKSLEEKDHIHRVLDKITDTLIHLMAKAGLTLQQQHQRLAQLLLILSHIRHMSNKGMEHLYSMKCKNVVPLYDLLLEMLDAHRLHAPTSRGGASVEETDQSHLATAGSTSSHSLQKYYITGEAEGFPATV
Aromatase (Homo sapiens), sequence (P11511 whole entry, looked up): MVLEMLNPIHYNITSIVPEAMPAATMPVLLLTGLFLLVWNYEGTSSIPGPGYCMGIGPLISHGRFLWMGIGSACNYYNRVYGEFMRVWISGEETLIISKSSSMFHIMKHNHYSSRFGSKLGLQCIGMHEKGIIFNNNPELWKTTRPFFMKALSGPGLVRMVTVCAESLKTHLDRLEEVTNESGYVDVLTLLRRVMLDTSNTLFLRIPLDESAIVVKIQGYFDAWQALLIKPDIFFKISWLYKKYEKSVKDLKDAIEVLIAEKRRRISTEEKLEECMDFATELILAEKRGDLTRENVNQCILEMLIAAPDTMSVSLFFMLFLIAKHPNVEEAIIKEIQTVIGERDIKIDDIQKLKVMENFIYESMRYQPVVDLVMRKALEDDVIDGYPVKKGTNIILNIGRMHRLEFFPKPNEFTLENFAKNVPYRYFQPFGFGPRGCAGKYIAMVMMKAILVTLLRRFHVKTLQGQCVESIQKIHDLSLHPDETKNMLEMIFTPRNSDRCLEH
Peroxisome proliferator-activated receptor gamma (Homo sapiens), sequence (P37231 whole entry, looked up): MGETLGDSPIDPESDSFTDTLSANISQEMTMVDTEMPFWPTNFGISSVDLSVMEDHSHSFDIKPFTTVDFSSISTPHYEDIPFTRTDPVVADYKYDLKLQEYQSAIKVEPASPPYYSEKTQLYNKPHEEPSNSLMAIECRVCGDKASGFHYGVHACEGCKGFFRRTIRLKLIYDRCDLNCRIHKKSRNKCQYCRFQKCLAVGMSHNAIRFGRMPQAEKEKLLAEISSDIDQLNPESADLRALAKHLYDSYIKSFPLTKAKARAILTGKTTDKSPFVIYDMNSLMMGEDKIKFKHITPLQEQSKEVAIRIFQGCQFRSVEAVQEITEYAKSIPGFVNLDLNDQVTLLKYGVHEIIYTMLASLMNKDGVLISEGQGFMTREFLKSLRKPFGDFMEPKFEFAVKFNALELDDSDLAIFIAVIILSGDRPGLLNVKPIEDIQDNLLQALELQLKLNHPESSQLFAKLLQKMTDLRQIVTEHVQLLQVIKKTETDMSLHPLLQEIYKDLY

For `CC[C@H](C)C(=O)O[C@H]1CCC=C2C=C[C@H](C)[C@H](CC[C@@H]3C[C@@H](O)CC(=O)O3)[C@H]21`, the Potency result in experiment [1], in experiment [2], in experiment [3], in experiment [4], in experiment [5] and in [6] was “inactive” throughout. The Potency entry in [7], in experiment [8] and in experiment [9] was “inactive” in each case.

Consider `CCN1\C(=C/C=C/C=C/c2sc3ccccc3[n+]2CC)Sc2ccccc21`, for which the Potency in experiment [10] was 2.37 µM (active) and 4.22 µM (active); in [2], 67.4 nM (active) and 1.69 µM (active); in [11], 1.88 µM (active); in experiment [5], 11.9 µM (active); in experiment [12] it was 5.96 µM (active) and 10.6 µM (active); in experiment [6], 11.9 µM (active). Besides, the Potency in experiment [8] was 11.9 µM (active) and 23.7 µM (active). Moreover, the Potency result in experiment [3] and in [7] was “inactive” in each case.

On to `Oc1ccc(Cl)cc1C1CCCC1`, for which the Potency entry in experiment [1], in experiment [2], in experiment [3], in [11], in experiment [5] and in experiment [6] was “inactive” throughout. Besides, the Potency result in [8], in [9], in [13], in [14] and in [15] was “inactive” in each case. Also, the result in experiment [16] was inactive.

On to `CCCCCCCC1CCC(=O)O1` (stereo unspecified), for which the Potency entry in experiment [10], in experiment [1] and in experiment [7] was “inactive” throughout.

Consider `O=C1CCCCCCCCCCCCCC1`, for which the Potency result in [1], in experiment [17], in experiment [2], in experiment [3], in experiment [4] and in experiment [11] was “inactive” each time. For the same compound, the Potency result in experiment [5], in experiment [8], in [14], in [18] and in experiment [19] was “inactive” in each case. The compound was called inactive in experiment [16].

On to `CN1[C@@H](CC(=O)c2ccccc2)CCC[C@H]1C[C@H](O)c1ccccc1`, for which the Potency entry in [1], in experiment [17], in experiment [2], in experiment [3], in experiment [4] and in [11] was “inactive” each time. Moreover, the Potency entry in [12], in experiment [8] and in experiment [9] was “inactive” in each case.

Turning to `CN(C)CCC(O)(c1ccccc1)c1ccccc1Cl` (stereo unspecified), the Potency entry in experiment [1], in experiment [17], in experiment [2], in [3], in [4] and in experiment [11] was “inactive” in each case. Also, the Potency entry in experiment [12], in experiment [6] and in experiment [9] was “inactive” in each case.

With `CCC1OC(=O)C[C@@H](O)[C@H](C)[C@@H](O[C@@H]2O[C@H](C)C[C@H](N(C)C)[C@H]2O)[C@@H](CC=O)C[C@@H](C)C(=O)/C=C/[C@]2(C)OC2C1C` (stereo partly specified), the Potency in experiment [17] is 16.9 µM [inconclusive] (active); in experiment [12], 26.6 µM (active); in [6], 21.1 µM (active); in experiment [8], 21.1 µM (active). Further, the Potency entry in experiment [2], in experiment [3] and in experiment [7] was “inactive” in each case.

As to `CC[N+](CC)(CC)CCC(O)(c1ccccc1)C1CCCCC1` (stereo unspecified), the Potency result in experiment [2], in [12], in experiment [6], in experiment [7] and in [8] was “inactive” in each case.

In the case of `COc1cc2c(cc1OC)[C@@H](Cc1cc(OC)c(OC)c(OC)c1)[N+](C)(CCCOC(=O)CC/C=C/CCC(=O)OCCC[N+]1(C)CCc3cc(OC)c(OC)cc3[C@H]1Cc1cc(OC)c(OC)c(OC)c1)CC2` (stereo partly specified), the Potency result in experiment [2], in experiment [5], in experiment [12], in [6] and in experiment [8] was “inactive” throughout.

On to `CO/N=C(\C(=O)N[C@@H]1C(=O)N2C(C(=O)O)=C(CSc3cnns3)CS[C@H]12)c1csc(N)n1`, for which the Potency entry in experiment [17], in experiment [2], in experiment [3], in [4], in [11] and in [5] was “inactive” throughout. Besides, the Potency entry in experiment [12], in experiment [6], in experiment [7] and in [9] was “inactive” throughout.

As for `Cc1ccc2nc(-c3ccc(N)cc3)sc2c1S(=O)(=O)O`, the Potency entry in [1], in experiment [17], in [3], in experiment [5], in experiment [12] and in [8] was “inactive” in each case. The Potency entry in experiment [14], in experiment [19] and in experiment [15] was “inactive” throughout. Moreover, the Potency is 7.58 µM (active) in [4] and 4.26 µM (active) in experiment [7].

`C=C1[C@H](CO)[C@@H](O)C[C@@H]1n1cnc2c(=O)[nH]c(N)nc21`: the Potency result in experiment [2], in experiment [5], in [12], in [6], in experiment [7] and in experiment [8] was “inactive” throughout. Besides, the Potency entry in experiment [9] is “inactive”.

Regarding `CCCn1c(=O)[nH]c(=O)c2[nH]cnc21`, the Potency result in experiment [2], in experiment [5] and in experiment [8] was “inactive” each time.

With `O=C1CCC/C=C\CCCCCCCCCC1`, the Potency entry in experiment [1], in [2], in experiment [5], in [6], in experiment [8] and in experiment [14] was “inactive” each time. Moreover, the Potency entry in [18], in experiment [19] and in experiment [15] was “inactive” throughout. In addition, the Potency in experiment [12] is 30.6 µM (active).

On to `CCN(CC)CCNC(=O)c1ccc(NS(C)(=O)=O)cc1`, for which the Potency entry in [12], in [6], in experiment [7], in [8] and in experiment [9] was “inactive” in each case.
